About 79,000 compounds went through this panel and 15% of them were active in at least one assay; those are over-represented in the sample as a whole. Unmarked numbers belong to inactive results. Calls of active or inactive are those of the source. Rule as the data show it: active = growth inhibition above about 70%; inactive = the rest.

A short description of this test: NCI Yeast Anticancer Drug Screen. Data for the mlh1 rad18 strain (AID 175). To be noted: S. cerevisiae mlh1 rad18 strain growth inhibition; at 50.0 µM; hits give high values. The protocol:
Growth inhibition of yeast strains with defined genetic alterations is measured as a screen for potential anti-cancer activity. Selected strains with alterations in DNA damage repair or cell cycle control were exposed to compounds and growth inhibition was measured relative to vehicle treated controls. The strain used in this assay is mlh1 rad18
As for `CC1=CC(C)(C)NC(=S)N1c1ccc(C)cc1S(=O)(=O)O`, the growth inhibition was 27.9%.

As for `Nc1ccc([N+](=O)[O-])cc1C(=O)O`, the growth inhibition was 0%. The result for `O=[N+]([O-])c1ccc(C=Nc2ccccc2)cc1` reads 26.4%; that for `N#C/C(=C\c1ccccc1)c1cccc(Cl)c1`, -12.7%; that for `N/C(=N\OC(=O)NC(Cl)=C(Cl)Cl)c1ccc(Cl)cc1`, -7.95%.

`COc1ccc(CCNc2ncc([N+](=O)[O-])cc2N)cc1OC`: the growth inhibition is 2.75%. On to `COc1cc2ccccc2oc1=O`, for which the growth inhibition is 21.6%.

For the molecule `CN(C)C(=O)c1ccccc1`, the growth inhibition was 1.55%. As to `CN(C)CC(/C(Cc1ccccc1)=N\NC(=S)NN)c1ccccc1` (stereo not given), the growth inhibition was 13.7%.

`CC1=NN(C(=O)Nc2ccccc2)C(=O)C2CCC(=O)N12` (stereo not given): the growth inhibition is -8.1%.

Regarding `CC(C)NCCC(O)c1cc2ccccc2o1` (stereo not given), the growth inhibition is 5.15%. Consider `C(=C\c1nc2ncccn2n1)/c1ccccc1`, for which the growth inhibition was -14.3%. Consider `c1ccc(C2NC(c3ccccc3)c3c(ccc4ccccc34)O2)cc1` (stereo not given), for which the growth inhibition was 20.6%.

`CC1(C)C=C(C(Cl)c2ccccc2)C(=O)c2ccccc21` (stereo not given): the growth inhibition is -7.15%. Next, `CCOC(=O)C(=O)c1c(C)[nH]c(C)c1C(=O)OCC`: -9.1%; `O=C1c2c(ccc3c2CCC3)CC12Cc1cc3c(cc1C2)CCC3`: -15.2%; `CC(C)N1C(=O)NC(=O)C12CCN(Cc1ccccc1)CC2`: -13.7%. The result for `c1ccc(C2=C(c3ccccc3)CSSC2)cc1` reads 93.5% (active). Consider `O=C1C(SCCO)=C(SCCO)C(=O)c2[nH]cnc21`, for which the growth inhibition was 4.15%. For the molecule `CCCCCCCCCCCCC(Br)C(=O)OCC` (stereo not given), the growth inhibition was 3.95%. Consider `O=P(O)(O)OP(=O)(O)OCC1OC(n2cnc3c(=S)nc[nH]c32)C(O)C1O` (stereo not given), for which the growth inhibition is 2.85%. The result for `Nc1ccc(S(=O)(=O)/N=C(\NS(=O)(=O)c2ccc(N)cc2)c2ccccc2)cc1` reads 1.45%. Turning to `CC12C=CC(=O)C=C1CCC1C2C(O)CC2(C)/C(=C\CO)CCC12` (stereo not given), the growth inhibition was -3.35%. Next, `N#Cc1c2nc3ccccc3nc2n2ccc3ccccc3c12`: -71.7%; `CCOc1cc[n+](C)c2ccc(C)cc12`: 26.7%; `CCCCCCCCCCCCCCCC1CCCC2CCCCC12` (stereo not given): -26.4%.

As for `c1ccc(CN2CCC(N3CCCC3)CC2)cc1`, the growth inhibition is -29.9%.

As to `NC1CC(=O)N(Cc2ccccc2)C1=O` (stereo not given), the growth inhibition is 2.4%. The result for `Cn1nnnc1/C(=C/c1ccccc1)C(=O)O` reads 12.2%; that for `Nc1ncnc2c1cnn2-c1ccc(Cl)cc1`, 48%.

`c1ccc(CC2CO2)cc1` (stereo not given): the growth inhibition is -7.9%.

As for `CC(=O)OC1CCC(C(C)C)CC1` (stereo not given), the growth inhibition is -13.1%. On to `Cc1c(C)c2ccc(OCC(O)COC(C)C)c(C)c2oc1=O` (stereo not given), for which the growth inhibition was -29.6%. Next, `NC(=S)c1ccc[n+](Cc2c(Cl)cccc2Cl)c1`: -4.4%; `COc1cc(/C=C/c2ccc([N+](=O)[O-])cc2[N+](=O)[O-])ccc1O`: 25.9%. `CSC(=S)n1nc(-c2cccs2)c(N=Nc2ccc([N+](=O)[O-])cc2)c1C(F)(F)F`: the growth inhibition was 0.85%. Turning to `O=C1C/C(=C\c2cccc([N+](=O)[O-])c2)C(=O)N1`, the growth inhibition is -3.2%. The result for `O=c1cc(-c2ccc3c(c2)OCO3)oc2ccccc12` reads -3.8%.

In the case of `O=C1CN(/N=C/c2ccc(-c3cccc(C(F)(F)F)c3)o2)C(=O)N1`, the growth inhibition was 21.1%. Consider `CCCCC(O)c1ccc[n+]([O-])c1` (stereo not given), for which the growth inhibition was 3.95%.

These data come from PubChem BioAssay (NCI).
